# Results: publication PMC10313818
# Experiments:
# Test in all cases: cross-linking mass spectrometry
# Settings in all cases: not determined
# [1] = target: ACACA (UniProt Q13085)
# [2] = target: COX7C (UniProt P15954)
# [3] = target: HSDL2 (UniProt Q6YN16)
# [4] = target: IDH3G (UniProt P51553)
# [5] = target: ADCK1 (UniProt Q86TW2)
# [6] = target: ALDH3A2 (UniProt P51648)
# [7] = target: APOO (UniProt Q9BUR5)
# [8] = target: ATP5PF (UniProt P18859)
# [9] = target: COQ3 (UniProt Q9NZJ6)
# [10] = target: GUF1 (UniProt Q8N442)
# [11] = target: HADHA (UniProt P40939)
# [12] = target: MTRF1L (UniProt Q9UGC7)
# [13] = target: NOCT (UniProt Q9UK39)
# [14] = target: OGDH (UniProt Q02218)
# [15] = target: OGDHL (UniProt Q9ULD0)
# [16] = target: PDSS1 (UniProt Q5T2R2)
# [17] = target: PHB2 (UniProt Q99623)
# [18] = target: PMPCA (UniProt Q10713)
# [19] = target: PRDX6 (UniProt P30041)
# [20] = target: RMND1 (UniProt Q9NWS8)
# [21] = target: SAMM50 (UniProt Q9Y512)
# [22] = target: SDHA (UniProt P31040)
# [23] = target: SIRT3 (UniProt Q9NTG7)
# [24] = target: SLC25A19 (UniProt Q9HC21)
# [25] = target: SPRYD4 (UniProt Q8WW59)
# [26] = target: TBRG4 (UniProt Q969Z0)
# [27] = target: TUFM (UniProt P49411)
# Chain of TOMM20, Q15388 (Q15388 whole entry): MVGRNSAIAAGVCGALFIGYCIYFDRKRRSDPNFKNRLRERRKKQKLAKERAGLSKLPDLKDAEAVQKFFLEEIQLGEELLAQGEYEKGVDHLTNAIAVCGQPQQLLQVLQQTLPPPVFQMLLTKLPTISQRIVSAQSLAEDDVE
# Chain of GUF1, Q8N442 (Q8N442 whole entry): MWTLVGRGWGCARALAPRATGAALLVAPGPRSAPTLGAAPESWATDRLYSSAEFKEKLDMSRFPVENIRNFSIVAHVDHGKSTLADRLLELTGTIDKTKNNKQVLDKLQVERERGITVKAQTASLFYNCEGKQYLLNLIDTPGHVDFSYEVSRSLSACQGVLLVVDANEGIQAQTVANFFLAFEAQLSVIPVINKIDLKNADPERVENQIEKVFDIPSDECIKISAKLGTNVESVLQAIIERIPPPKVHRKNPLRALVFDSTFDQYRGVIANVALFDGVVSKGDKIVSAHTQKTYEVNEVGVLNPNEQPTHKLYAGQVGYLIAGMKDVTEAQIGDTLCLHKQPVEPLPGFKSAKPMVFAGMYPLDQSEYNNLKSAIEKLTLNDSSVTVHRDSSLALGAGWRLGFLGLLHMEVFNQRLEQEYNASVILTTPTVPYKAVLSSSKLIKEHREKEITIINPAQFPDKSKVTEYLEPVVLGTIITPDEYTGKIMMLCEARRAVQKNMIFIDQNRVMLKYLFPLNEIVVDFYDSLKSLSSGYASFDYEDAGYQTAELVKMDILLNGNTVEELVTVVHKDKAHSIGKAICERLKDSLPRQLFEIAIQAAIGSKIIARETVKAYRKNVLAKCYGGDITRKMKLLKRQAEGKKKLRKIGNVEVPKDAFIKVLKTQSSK
# Chain of GUF1 (Q8N442 whole entry): as above
# Chain of ADCK1 (Q86TW2 whole entry): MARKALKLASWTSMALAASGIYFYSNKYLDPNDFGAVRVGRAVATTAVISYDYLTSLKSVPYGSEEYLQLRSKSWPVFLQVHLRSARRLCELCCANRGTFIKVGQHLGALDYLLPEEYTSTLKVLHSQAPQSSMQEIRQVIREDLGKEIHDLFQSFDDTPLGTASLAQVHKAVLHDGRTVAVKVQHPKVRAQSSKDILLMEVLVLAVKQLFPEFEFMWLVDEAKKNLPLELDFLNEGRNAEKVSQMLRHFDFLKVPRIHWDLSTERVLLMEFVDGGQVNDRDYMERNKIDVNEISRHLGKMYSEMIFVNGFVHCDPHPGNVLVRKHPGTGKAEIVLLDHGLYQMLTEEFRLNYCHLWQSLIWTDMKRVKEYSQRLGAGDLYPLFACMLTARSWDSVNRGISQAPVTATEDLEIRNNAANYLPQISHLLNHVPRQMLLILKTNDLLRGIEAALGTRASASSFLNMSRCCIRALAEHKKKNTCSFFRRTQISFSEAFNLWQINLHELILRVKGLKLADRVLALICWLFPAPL
# Chain of MACROD1, Q9BQ69 (Q9BQ69 whole entry): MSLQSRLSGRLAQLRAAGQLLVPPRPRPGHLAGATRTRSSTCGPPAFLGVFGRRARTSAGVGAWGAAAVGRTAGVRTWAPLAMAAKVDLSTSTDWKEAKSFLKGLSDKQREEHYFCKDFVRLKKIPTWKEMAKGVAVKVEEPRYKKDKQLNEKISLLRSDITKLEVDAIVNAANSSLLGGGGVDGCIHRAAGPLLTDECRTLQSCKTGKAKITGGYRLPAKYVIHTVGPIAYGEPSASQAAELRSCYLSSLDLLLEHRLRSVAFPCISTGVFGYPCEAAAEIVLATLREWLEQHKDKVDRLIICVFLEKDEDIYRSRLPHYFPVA
# Chain of VDAC1, P21796 (P21796 whole entry): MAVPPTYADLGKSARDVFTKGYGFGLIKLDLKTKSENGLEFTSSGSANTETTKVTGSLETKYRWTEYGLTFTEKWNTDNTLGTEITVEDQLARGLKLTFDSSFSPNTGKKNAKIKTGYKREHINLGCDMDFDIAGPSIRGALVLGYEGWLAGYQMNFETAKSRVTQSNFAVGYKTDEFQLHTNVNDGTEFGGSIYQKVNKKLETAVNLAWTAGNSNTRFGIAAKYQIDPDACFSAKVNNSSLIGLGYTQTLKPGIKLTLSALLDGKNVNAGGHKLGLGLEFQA
# Chain of ATP5PF (P18859 whole entry): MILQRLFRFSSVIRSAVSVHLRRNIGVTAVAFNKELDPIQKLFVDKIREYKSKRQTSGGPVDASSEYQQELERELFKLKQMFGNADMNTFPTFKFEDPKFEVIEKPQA
# Chain of PRDX6 (P30041 whole entry): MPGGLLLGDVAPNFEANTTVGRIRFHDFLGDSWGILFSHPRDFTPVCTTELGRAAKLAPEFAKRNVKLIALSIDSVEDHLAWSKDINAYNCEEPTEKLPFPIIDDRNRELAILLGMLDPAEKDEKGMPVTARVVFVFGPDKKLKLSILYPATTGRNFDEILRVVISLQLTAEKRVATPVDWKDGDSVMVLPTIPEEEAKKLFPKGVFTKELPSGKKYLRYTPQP
# Chain of SAMM50 (Q9Y512 whole entry): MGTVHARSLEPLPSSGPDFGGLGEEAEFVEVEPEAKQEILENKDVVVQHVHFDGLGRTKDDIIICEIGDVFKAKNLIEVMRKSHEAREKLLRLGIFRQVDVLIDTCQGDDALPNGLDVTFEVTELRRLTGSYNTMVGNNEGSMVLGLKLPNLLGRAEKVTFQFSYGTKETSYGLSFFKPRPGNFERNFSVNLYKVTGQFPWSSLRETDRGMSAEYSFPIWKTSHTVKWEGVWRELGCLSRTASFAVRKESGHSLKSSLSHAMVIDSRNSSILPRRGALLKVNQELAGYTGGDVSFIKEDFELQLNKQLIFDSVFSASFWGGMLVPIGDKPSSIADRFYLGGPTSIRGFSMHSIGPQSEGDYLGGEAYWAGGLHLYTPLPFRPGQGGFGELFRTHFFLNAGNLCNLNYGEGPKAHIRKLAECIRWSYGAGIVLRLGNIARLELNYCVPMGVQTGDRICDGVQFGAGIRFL
# Chain of IDH3G (P51553 whole entry): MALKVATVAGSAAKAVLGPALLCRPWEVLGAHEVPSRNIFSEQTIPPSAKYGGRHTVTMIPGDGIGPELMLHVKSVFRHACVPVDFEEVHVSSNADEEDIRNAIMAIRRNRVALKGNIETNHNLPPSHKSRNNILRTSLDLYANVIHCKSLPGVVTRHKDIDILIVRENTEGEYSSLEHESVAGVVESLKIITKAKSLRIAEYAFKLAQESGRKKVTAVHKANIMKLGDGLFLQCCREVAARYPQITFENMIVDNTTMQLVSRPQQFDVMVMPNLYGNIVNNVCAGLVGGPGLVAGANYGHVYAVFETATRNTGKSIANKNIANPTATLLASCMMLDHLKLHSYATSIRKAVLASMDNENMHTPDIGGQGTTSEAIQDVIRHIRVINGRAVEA
# Chain of OGDHL (Q9ULD0 whole entry): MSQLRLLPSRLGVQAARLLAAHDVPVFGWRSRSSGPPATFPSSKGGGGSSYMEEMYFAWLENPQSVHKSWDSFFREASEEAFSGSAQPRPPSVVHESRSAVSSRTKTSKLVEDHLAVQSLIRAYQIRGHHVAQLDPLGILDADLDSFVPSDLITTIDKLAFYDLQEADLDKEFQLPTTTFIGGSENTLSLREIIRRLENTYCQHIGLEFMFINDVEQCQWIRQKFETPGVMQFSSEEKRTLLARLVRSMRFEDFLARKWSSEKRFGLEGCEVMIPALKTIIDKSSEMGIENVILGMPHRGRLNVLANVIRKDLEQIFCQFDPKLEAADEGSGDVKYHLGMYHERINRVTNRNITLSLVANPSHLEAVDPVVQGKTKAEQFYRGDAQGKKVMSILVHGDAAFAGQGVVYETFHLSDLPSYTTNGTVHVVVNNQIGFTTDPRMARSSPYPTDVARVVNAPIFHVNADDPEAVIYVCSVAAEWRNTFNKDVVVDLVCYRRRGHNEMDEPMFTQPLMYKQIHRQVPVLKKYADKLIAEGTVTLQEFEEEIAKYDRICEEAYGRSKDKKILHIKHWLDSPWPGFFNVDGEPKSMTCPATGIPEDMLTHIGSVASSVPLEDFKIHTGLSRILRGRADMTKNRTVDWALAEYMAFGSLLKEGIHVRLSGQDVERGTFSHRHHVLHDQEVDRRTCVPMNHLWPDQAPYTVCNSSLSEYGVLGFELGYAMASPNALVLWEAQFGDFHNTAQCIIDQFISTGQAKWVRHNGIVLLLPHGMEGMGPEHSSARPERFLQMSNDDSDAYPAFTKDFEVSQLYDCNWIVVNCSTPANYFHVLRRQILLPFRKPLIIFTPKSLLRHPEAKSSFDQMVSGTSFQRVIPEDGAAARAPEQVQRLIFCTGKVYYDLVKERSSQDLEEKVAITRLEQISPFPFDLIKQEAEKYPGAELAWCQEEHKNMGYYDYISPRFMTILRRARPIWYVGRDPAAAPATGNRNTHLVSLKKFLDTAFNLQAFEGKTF
# Chain of SLC25A19 (Q9HC21 whole entry): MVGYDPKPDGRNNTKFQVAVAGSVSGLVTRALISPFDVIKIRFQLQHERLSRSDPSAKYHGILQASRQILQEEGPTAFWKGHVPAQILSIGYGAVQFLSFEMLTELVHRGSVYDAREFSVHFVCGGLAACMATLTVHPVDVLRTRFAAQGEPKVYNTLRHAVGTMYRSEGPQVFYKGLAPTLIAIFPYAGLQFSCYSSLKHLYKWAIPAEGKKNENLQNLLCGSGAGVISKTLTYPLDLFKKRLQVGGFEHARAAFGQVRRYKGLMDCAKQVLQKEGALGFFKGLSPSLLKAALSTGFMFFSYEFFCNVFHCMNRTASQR
# Chain of COQ3 (Q9NZJ6 whole entry): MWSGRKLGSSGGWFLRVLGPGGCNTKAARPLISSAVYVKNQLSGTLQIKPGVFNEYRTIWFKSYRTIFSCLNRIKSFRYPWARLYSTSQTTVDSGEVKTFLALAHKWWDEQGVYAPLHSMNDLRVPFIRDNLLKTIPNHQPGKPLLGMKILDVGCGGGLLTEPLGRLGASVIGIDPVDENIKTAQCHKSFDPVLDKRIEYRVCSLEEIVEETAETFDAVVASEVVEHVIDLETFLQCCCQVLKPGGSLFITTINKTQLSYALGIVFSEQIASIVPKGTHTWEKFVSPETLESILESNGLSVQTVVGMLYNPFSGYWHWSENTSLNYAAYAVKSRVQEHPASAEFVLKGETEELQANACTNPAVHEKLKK
substance,measurement,setting,value
"HSPD1, P10809",cross-linked residues,[1],K58 - K2167
same,cross-linked residues,[2],K58 - K34
same,cross-linked residues,[3],K418 - K304
same,cross-linked residues,[4],K31 - K214
"NDUFC1, O43677",cross-linked residues,[5],K28 - K325
"HADHA, P40939",cross-linked residues,[6],K254 - M1
"GUF1, Q8N442",cross-linked residues,[7],K351 - K27
"ATP5PD, O75947",cross-linked residues,[8],K63 - K79
"DHX30, Q7L2E3",cross-linked residues,[9],K303 - K196
"ACADM, P11310",cross-linked residues,[10],K144 - K664
"BCL2, P10415",cross-linked residues,[11],M1 - K254
"TOMM20, Q15388",cross-linked residues,[12],K56 - K74
"ALDH4A1, P30038",cross-linked residues,[13],K93 - M1
"VDAC1, P21796",cross-linked residues,[14],K61 - K999
"PDHA1, P08559",cross-linked residues,[15],K40 - K525
"NDUFV3, P56181",cross-linked residues,[16],M1 - K91
"PHB1, P35232",cross-linked residues,[17],K202 - K216
"PMPCB, O75439",cross-linked residues,[18],K148 - K64
"COX5B, P10606",cross-linked residues,[19],K57 - K63
"BCKDHB, P21953",cross-linked residues,[20],K381 - K145
"VDAC2, P45880",cross-linked residues,[21],K74 - G2
"SNAP29, O95721",cross-linked residues,[22],K124 - K517
"MACROD1, Q9BQ69",cross-linked residues,[23],K99 - K399
"BPHL, Q86WA6",cross-linked residues,[24],V2 - V2
"ATP5F1D, P30049",cross-linked residues,[25],K136 - K33
"ACSM4, P0C7M7",cross-linked residues,[26],K542 - K576
"ACACB, O00763",cross-linked residues,[27],K1705 - K259
